± gives the standard deviation of the averaged measurements.
System: lanierone-responsive B-neuron OSN class (ItypOR36)
Assay: net action potential response of lanierone B-neuron (blank-subtracted) (spikes/s (Hz)); higher = stronger excitation
Details: 10 µg on filter paper, neuron: B neuron (small spike amplitude)
Experimental: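 Single sensillum recordings from antennal olfactory sensilla of live adult Ips typographus. Each compound was 10 µg in paraffin oil, delivered as a 0.5 s puff. Net response = spikes in the first 0.5 s of response minus the 0.5 s pre-stimulus count, doubled to give Hz, with blank response subtracted. Values are for the small-spike lanierone-responsive B-neuron (putatively expressing ItypOR36), recorded in sensilla co-housing the A-neuron class; N = 1-4, averaged.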

[1] = co-localized A-neuron class: (4S)-cis-verbenol
[2] = co-localized A-neuron class: (5S,7S)-trans-conophthorin
[3] = co-localized A-neuron class: (+)-isopinocamphone
[4] = co-localized A-neuron class: (+)-trans-4-thujanol
[5] = co-localized A-neuron class: ipsdienol
[6] = co-localized A-neuron class: myrcene
[7] = co-localized A-neuron class: p-cymene

## C=CCc1ccc(OC)c(OC)c1 [Eugenol methyl ether]
[1]
  net action potential response: 0 ± 8.7
[2]
  net action potential response: -3 ± 5
[3]
  net action potential response: 4.67 ± 9
[4]
  net action potential response: -2 ± 1.6
[5]
  net action potential response: -1.33 ± 5
[6]
  net action potential response: 0
[7]
  net action potential response: -3.33 ± 9.4

## C=CC(=C)CCC=C(C)C [Myrcene]
[1]
  net action potential response: 7.33 ± 7.6
[2]
  net action potential response: 0 ± 6
[3]
  net action potential response: 1.33 ± 9
[4]
  net action potential response: 2.5 ± 6.6
[5]
  net action potential response: 2.67 ± 4.2
[6]
  net action potential response: -6
[7]
  net action potential response: -2.67 ± 4.6

## C=C(C)C1CC=C(C)C(=O)C1 (racemic) [(±)-Carvone]
[1]
  net action potential response: -1.33 ± 5
[2]
  net action potential response: 1.5 ± 2.5
[3]
  net action potential response: 2.67 ± 2.3
[4]
  net action potential response: 1 ± 2.6
[5]
  net action potential response: -4.67 ± 2.3
[6]
  net action potential response: 6
[7]
  net action potential response: 0 ± 5.3

## c1ccc2c(c1)CCO2 [2,3-Dihydrobenzofuran]
[1]
  net action potential response: 3.33 ± 9.2
[2]
  net action potential response: -0.667 ± 4.2
[3]
  net action potential response: 0.667 ± 11
[4]
  net action potential response: 2.5 ± 3.4
[5]
  net action potential response: -3.33 ± 3.1
[6]
  net action potential response: -2
[7]
  net action potential response: 6 ± 8.7

## CC[C@H]1O[C@]2(C)CCC[C@H]1O2 (racemic) [(±)-exo-Brevicomin]
[1]
  net action potential response: 0 ± 2
[2]
  net action potential response: -4 ± 2
[3]
  net action potential response: -2
[4]
  net action potential response: -1 ± 1.1
[5]
  net action potential response: 4 ± 12
[6]
  net action potential response: 2
[7]
  net action potential response: -3.33 ± 2.3

## CC(=O)OCCc1ccccc1 [2-Phenethyl acetate]
[1]
  net action potential response: 5.33 ± 13
[2]
  net action potential response: -0.667 ± 3.1
[3]
  net action potential response: -1.33 ± 3.1
[4]
  net action potential response: 0.5 ± 4.1
[5]
  net action potential response: -6.67 ± 7
[6]
  net action potential response: -6
[7]
  net action potential response: -5.33 ± 2.3

Source: the supplement of paper PMC11577813, “Eurasian spruce bark beetle detects lanierone using a highly expressed specialist odorant receptor, present in several functional sensillum types” (BMC Biology, 2024)
